Sampled rows, rich in hits. Any-hit rate of the full collection: about 3.5%.
MITF primary = human MITF inhibition, primary screen. O75030. AlphaScreen MITF homodimerization, bead proximity signal. inhibition, % at 2.6 µM. 0.91% of 650,000 active. AID 1259374; in the data active means inhibition above about 50%;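 further: 0% = vehicle wells with protein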
GPR151 ag = human GPR151 activation | 1% of 650,000 active | PathHunter beta-arrestin GPR151 cells, luminescence | AID 1508602 | Q8TDV0 | activation, % at 11.2 µM; in the data active means activation above about 4.9%;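 further: 0% = median of compound wells and 100% = cells with positive control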
FBW7 activator = activators of human E3 ligase FBW7; Q969H0; AlphaScreen FBW7–phospho-cyclin E peptide binding, activator screen; normalized activity (activation), % at 26.1 µM; 0.13% of 650,000 active; AID 1259310; in the data active means normalized activity above about 1.9%;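 further: purified mutant Fbw7 with reduced substrate affinity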
TEAD-YAP block = TEAD-YAP interaction inhibition. AID 1259422. 1.4% of 640,000 active. inhibition, % at 9.12 µM. HEK-TIYL cells, TEAD-Gal4/YAP UAS-luciferase luminescence; in the data active means inhibition above about 32%;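 further: 0% = median of test compound wells and 100% = reference inhibitor wells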
MITF inh conf = human MITF inhibition, confirmation. 16% of 4,700 active. shares compounds with MITF primary. inhibition, % at 2.6 µM. AlphaScreen MITF homodimerization, biotin/His-MITF beads;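 active means inhibition above a cutoff derived from the DMSO control wells, cut at about 28% in these data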;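 further: 0% = MITF dimer wells with DMSO only; inhibitors lower the bead chemiluminescence by keeping MITF from dimerizing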
AS interf DR = optically interferes with AlphaScreen signal in dose response | 6% of 480 active | IC50, µM | shares compounds with MITF primary | AlphaScreen optical interference counterscreen, cell-free; call rule not given here
AlphaScreen intf2 = optically interferes with AlphaScreen signal. AID 1259376. 7.6% of 4,700 active. LysRS AlphaScreen counterscreen, signal interference, triplicate. inhibition, % at 2.6 µM. shares compounds with MITF primary;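 active means inhibition above a cutoff derived from the DMSO control wells, cut at about 30% in these data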
* marks the source's active call; other numbers are inactive results; . = not tested or not shown.

SMILES	MITF primary	GPR151 ag	FBW7 activator	TEAD-YAP block	MITF inh conf	AlphaScreen intf2	others
O=C(O)CCCNC(=O)/C=C/c1ccco1	62*	1	0	3	59*	3	AS interf DR=>6.5
O=C(CN1CCN(Cc2ccccc2)CC1)Nc1c2c(nc3c1CCC3)CCCC2	67*	1	0	5	-6	-6
CN1CCN(CC(=O)Nc2ccccc2N2CCCCCC2)CC1	62*	2	0	-4	8	16
O=C(CCc1nnc(CCc2c[nH]c3ccccc23)o1)N1CCN(CC2CC2)CC1	-7	0	0	7	.	.
C=CCc1ccc(OCCNC2CCCC2)c(OC)c1	25	-1	0	-16	.	.
NCC(=O)Nc1c2c(nc3c1CCC3)CCC2	62*	0	0	1	-1	0
COc1ccc(CNC(=O)CNCC2(N3CCOCC3)CCCCC2)cc1	55*	0	0	2	-6	-3
CC(C)(C)n1nnnc1C(c1cccs1)N1CCN(Cc2ccc3c(c2)OCO3)CC1 (centres undefined)	78*	-1	0	4	15	17
Cc1cccc(CN2CCN(Cc3ccccn3)CC2)c1	72*	-1	0	3	6	20
CC(=O)N1CCC(C(=O)NC(c2ccccc2C)c2ncccc2C)CC1 (centres undefined)	1	0	0	2	.	.
COc1ccc(CN2CCN(C3CC4CCC3C4)CC2)cc1 (centres undefined)	77*	0	1	-5	1	1
Fc1ccc(-c2cc(NCCCn3ccnc3)nc(-c3cccnc3)n2)cc1	54*	0	-1	9	31*	39*
CCOc1ccc(/C=N/n2c(C)nc3ccccc3c2=O)cc1	-4	-1	0	0	.	.
O=C1CC(N2CCN(CC3CCCO3)CC2)C(=O)N1Cc1ccccc1 (centres undefined)	75*	1	0	4	11	18
COc1cccc(C(=O)N2CCN(C(=O)c3cccc(Cl)c3)CC2)c1	22	0	0	16	.	.
COc1ccc(CNC(=O)CN(C)Cc2ccc(C(C)(C)C)cc2)cc1	74*	0	0	0	-21	2
CCC12c3ccccc3C(c3ccccc31)C1C(=O)NC(=O)C12 (centres undefined)	71*	3	0	-1	63*	-31	AS interf DR=>6.5
Cn1c2ccccc2n2cc(-c3ccccc3)nc12	13	-1	1	29	.	.
COC(=O)c1ccc(C(=S)NCC2(N3CCOCC3)CCCCC2)cc1	-4	-1	0	-2	.	.
CC(=O)Nc1ccc(N2CCN(C(=O)c3ccco3)CC2)c(Cl)c1	-17	0	0	3	.	.
O=C(c1ccc(F)cc1)N1CCN(Cc2ccccc2C(F)(F)F)CC1	65*	0	0	-1	-4	-4
COc1cccc(/C=N/NC(=O)C(=O)N/N=C/c2cccc(OC)c2O)c1O	-205	0	-1	13	.	.
CC(C)N(CCNc1ncnc2c1nc(Nc1ccc(N3CCOCC3)cc1)n2C(C)C)C(C)C	8	1	0	2	.	.
CC1(C)Oc2ccc3ccc(=O)oc3c2/C(=C/N2CCCC2)C1=O	11	1	0	0	.	.
COc1ccc(C(=O)N2CCN(Cc3ccccc3Br)CC2)cc1	59*	0	0	3	1	8
SMILES	MITF primary	GPR151 ag	FBW7 activator	TEAD-YAP block	MITF inh conf	AlphaScreen intf2	others
O=C(CSc1nncn1-n1cccc1)Nc1ccc(Cl)cc1	8	0	0	10	.	.
CC1(Cc2cccc(C#N)c2)C(=O)Nc2cc(F)ccc21 (centres undefined)	3	-1	0	-3	.	.
O=C(Nc1ccc(F)cc1)c1scc2c1CCCC2	-18	-4	0	-20	.	.
O=C(CSc1nc2ccsc2c(=O)n1-c1ccc(Br)cc1)NCCc1ccccc1	3	1	0	-5	.	.
CCOC(=O)c1c(NC(=O)C(C)Sc2nnc(CNC(=O)c3ccccc3C(F)(F)F)n2C)sc2c1CCCC2 (centres undefined)	12	-1	0	9	.	.
CCOCCCNS(=O)(=O)c1ccc(NC(=O)CSc2ccccc2)cc1	-2	0	0	2	.	.
Fc1ccc(C2CCN(Cc3ccncc3)CC2)cc1	60*	0	0	17	0	13
COc1cccc(C(=O)N2CCN(Cc3ccccc3Br)CC2)c1	65*	1	0	-5	7	16
CN1CCN(C2CCN(C(=O)c3ccc(-c4ccccc4)cc3)CC2)CC1	69*	0	0	-4	-1	0

Screening data (PubChem)
